Source: PubChem BioAssay (NCI)
Compounds without any hit were thinned out: in the full panel of roughly 83,000, 20% have a hit.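 96-well plates, one dose, 48 hours. Percent growth reported; active if below 10.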 Values without a mark were called inactive. The source made the active and inactive calls.

Each molecule was assayed on DU-145 prostate (assay: NCI-60 one-dose screen, 48 h (100 = growth as untreated, 0 = no growth, -100 = all killed)). Conditions: 10 µM unless noted.
For `COc1ccc(OC)c(N(CCN2C(=O)c3ccccc3C2=O)C(=O)CCl)c1`, the growth was 86.1%. Molecule `O=C(NC1CCN(Cc2ccccc2)CC1)c1cc(C(=O)NC2CCN(Cc3ccccc3)CC2)cc(C(=O)NC2CCN(Cc3ccccc3)CC2)c1` has a growth of 93.4%. `CCOC(=O)c1c(Cl)c2c(n1Cc1ccccc1)-c1oncc1CCC2` gave a growth of 103%. `O=C(/C=C/c1ccccn1)c1ccc(OCc2nnc(-c3ccc(Cl)cc3)o2)cc1` gave a growth of 23.8%. With `CSc1nc2c(c(=O)n1C)N=C1c3ccccc3C(=O)C1C(c1ccccc1)N2` (stereo not drawn) the growth was 81.9%. Molecule `CC/C=C\C[C@H](O)C/C=C1/C(=O)C=C[C@@H]1C/C=C\CCCC(=O)OCCS(=O)(=O)c1ccccc1` has a growth of 47.7%. In the case of `Cc1cc(Nc2ccc(OCc3ccccc3)cc2)nc2cc(O)ccc12`, the growth is reported as 86.4%. For `CSc1nc2c(c(=O)[nH]1)N=C1c3ccccc3C(=O)C1C(c1ccc(F)cc1)N2` (stereo not drawn), the growth was 103%. With `CCOc1ccccc1CN1CCc2nc3cc(C(C)(C)C)[nH]n3c(=O)c2C1` the growth was 115%. For `O=C(NC(=S)Nc1cccc(NC(=S)NC(=O)c2ccccc2)c1)c1ccccc1`, the growth was 77.5%. Work on `CCOC(=O)c1c2c(n3cccc(Cl)c13)C(=O)c1ncccc1C2=O` yielded a growth of 45.8%. In the case of `O=C(NN1C(=O)CSC1c1ccc(Cl)cc1)c1[nH]c2ccc(F)cc2c1-c1ccccc1` (stereo not drawn), the growth is reported as 77.2%. In the case of `COc1ccc(-n2c(C(O)c3ccccc3)nn(CN3CCOCC3)c2=S)cc1` (stereo not drawn), the growth is reported as 109%. With `CCCC(=O)CC(C)=O.CCCC(=O)CC(C)=O.[Cu]` the growth was 110%. `COc1ccc(C2Nc3ncnc(N)c3N=C3c4ccccc4C(=O)C32)cc1` (stereo not drawn) was tested, and the growth was 102%. `Nc1nc(N)c2c(n1)NC1(C=C(O)c3ccccc31)C1=C(N2)c2ccccc2C1=O` (stereo not drawn) gave a growth of 98.7%. `CCOC(=O)c1cnc2ccc(Cl)cc2c1NCCCN(C)C` was tested, and the growth was 19.2%. Work on `CCCCCCc1cc2cc(-c3nc4ccccc4[nH]3)c(=Nc3ccccc3C)oc2cc1O` yielded a growth of 67.4%. `OC(c1ccccc1)c1nnc(SCc2ccccc2)n1Cc1ccccc1` (stereo not drawn) showed a growth of 108%. `CC(=O)O[C@@H]1/C=C/C(=O)N[C@@H](C)CCC/C=C/[C@@H]2CCC[C@H]21` gave a growth of 112%. For `COc1ccc(C2Nc3nc(OC)n(C)c(=O)c3N=C3c4ccccc4C(=O)C32)cc1` (stereo not drawn), the growth was 89.2%. `CN1CCN(c2nc(Nc3ccc(O)cc3)nc3ccccc23)CC1` showed a growth of 63%. `COc1ccc(/C=C2\SC(=Nc3ccccc3)NC2=O)cc1` was tested, and the growth was -50.8% (active). Molecule `CCOC(=O)c1cc2c(n1Cc1cc(OC)c(OC)c(OC)c1)-c1oncc1CCC2` has a growth of 13%. `Cn1c2c(c(=O)[nH]c1=O)NC1=C(C(=O)c3ccccc31)C1(C=C(O)c3ccccc31)N2` (stereo not drawn) was tested, and the growth was 89%. Work on `FC(F)(F)c1cccc(Nc2nc(-c3ccccc3)nc3ncccc23)c1` yielded a growth of 75.1%. Molecule `O=C(Nc1ccc(Cl)cc1)c1cc2ccccc2cc1OP(=O)(O)O` has a growth of 24.9%. For `COC(=O)/C(=C\c1c(-c2ccccc2)[nH]c2ccccc12)S(C)(=O)=O`, the growth was -5.09% (active). `Nc1ccc(C2c3ccccc3Oc3ccccc32)cc1` showed a growth of 106%. Molecule `N#CC(C#N)=Cc1c(-c2ccccc2)[nH]c2ccccc12` has a growth of 15.7%. With `CCCCc1ccc(NS(=O)(=O)c2cc3c4c(c2)CCN4C(=O)CC3)cc1` the growth was 16.4%. With `O=C(CSc1ncccc1C(=O)O)Nc1ccc(Oc2ccccc2)cc1` the growth was 110%. `N#C/C(=C\c1c(-c2ccccc2)[nH]c2ccccc12)C(=O)c1ccccc1` gave a growth of 31.7%. `O=C1/C=C/[C@@H](O)[C@@H]2C[C@@H](O)C[C@H]2/C=C/CCCCO1` showed a growth of 19.3%. Molecule `CCCC(c1nnnn1C1CCCCC1)N1CCN(C(=O)c2ccco2)CC1` (stereo not drawn) has a growth of 69.7%. In the case of `Nc1nc(Nc2cccc(F)c2)nc2ccccc12`, the growth is reported as 67.9%. With `CC(C)(C)c1ccc(C2CC(=O)C3=C(C2)Nc2ccccc2N(C(=O)c2ccccc2Cl)C3c2ccc(F)cc2)cc1` (stereo not drawn) the growth was 37%. In the case of `O=CCCCC(O)C=O` (stereo not drawn), the growth is reported as 106%. With `CN(O)c1nc(N(C)O)nc(N2CCOCC2)n1` the growth was 38.8%.

The molecules below were run on K-562 leukemia in the same assay as above. Conditions: 10 µM unless noted.
With `COc1ccc(OC)c(N(CCN2C(=O)c3ccccc3C2=O)C(=O)CCl)c1` the growth was 102%. Molecule `O=C(NC1CCN(Cc2ccccc2)CC1)c1cc(C(=O)NC2CCN(Cc3ccccc3)CC2)cc(C(=O)NC2CCN(Cc3ccccc3)CC2)c1` has a growth of 64.6%. With `CCOC(=O)c1c(Cl)c2c(n1Cc1ccccc1)-c1oncc1CCC2` the growth was 18.6%. In the case of `O=C(/C=C/c1ccccn1)c1ccc(OCc2nnc(-c3ccc(Cl)cc3)o2)cc1`, the growth is reported as -28.1% (active). `CSc1nc2c(c(=O)n1C)N=C1c3ccccc3C(=O)C1C(c1ccccc1)N2` (stereo not drawn) gave a growth of 32.9%. For `CC/C=C\C[C@H](O)C/C=C1/C(=O)C=C[C@@H]1C/C=C\CCCC(=O)OCCS(=O)(=O)c1ccccc1`, the growth was 7.77% (active). `Cc1cc(Nc2ccc(OCc3ccccc3)cc2)nc2cc(O)ccc12` was tested, and the growth was 5.02% (active). `CSc1nc2c(c(=O)[nH]1)N=C1c3ccccc3C(=O)C1C(c1ccc(F)cc1)N2` (stereo not drawn) showed a growth of 62.8%. Molecule `CCOc1ccccc1CN1CCc2nc3cc(C(C)(C)C)[nH]n3c(=O)c2C1` has a growth of 87.2%. `O=C(NC(=S)Nc1cccc(NC(=S)NC(=O)c2ccccc2)c1)c1ccccc1` showed a growth of 68.7%. Work on `CCOC(=O)c1c2c(n3cccc(Cl)c13)C(=O)c1ncccc1C2=O` yielded a growth of 62.3%. Work on `O=C(NN1C(=O)CSC1c1ccc(Cl)cc1)c1[nH]c2ccc(F)cc2c1-c1ccccc1` (stereo not drawn) yielded a growth of 28.2%. In the case of `COc1ccc(-n2c(C(O)c3ccccc3)nn(CN3CCOCC3)c2=S)cc1` (stereo not drawn), the growth is reported as 110%. `CCCC(=O)CC(C)=O.CCCC(=O)CC(C)=O.[Cu]` was tested, and the growth was 104%. In the case of `COc1ccc(C2Nc3ncnc(N)c3N=C3c4ccccc4C(=O)C32)cc1` (stereo not drawn), the growth is reported as 84.5%. For `Nc1nc(N)c2c(n1)NC1(C=C(O)c3ccccc31)C1=C(N2)c2ccccc2C1=O` (stereo not drawn), the growth was 95.5%. `CCOC(=O)c1cnc2ccc(Cl)cc2c1NCCCN(C)C` was tested, and the growth was 1.51% (active). In the case of `CCCCCCc1cc2cc(-c3nc4ccccc4[nH]3)c(=Nc3ccccc3C)oc2cc1O`, the growth is reported as 7.87% (active). `OC(c1ccccc1)c1nnc(SCc2ccccc2)n1Cc1ccccc1` (stereo not drawn) showed a growth of 84.4%. In the case of `CC(=O)O[C@@H]1/C=C/C(=O)N[C@@H](C)CCC/C=C/[C@@H]2CCC[C@H]21`, the growth is reported as 102%. `COc1ccc(C2Nc3nc(OC)n(C)c(=O)c3N=C3c4ccccc4C(=O)C32)cc1` (stereo not drawn) gave a growth of 83.8%. Molecule `CN1CCN(c2nc(Nc3ccc(O)cc3)nc3ccccc23)CC1` has a growth of 42%. With `COc1ccc(/C=C2\SC(=Nc3ccccc3)NC2=O)cc1` the growth was -64.2% (active). In the case of `CCOC(=O)c1cc2c(n1Cc1cc(OC)c(OC)c(OC)c1)-c1oncc1CCC2`, the growth is reported as 6.98% (active). For `Cn1c2c(c(=O)[nH]c1=O)NC1=C(C(=O)c3ccccc31)C1(C=C(O)c3ccccc31)N2` (stereo not drawn), the growth was 112%. In the case of `FC(F)(F)c1cccc(Nc2nc(-c3ccccc3)nc3ncccc23)c1`, the growth is reported as -47.1% (active). For `O=C(Nc1ccc(Cl)cc1)c1cc2ccccc2cc1OP(=O)(O)O`, the growth was 27.1%. `COC(=O)/C(=C\c1c(-c2ccccc2)[nH]c2ccccc12)S(C)(=O)=O` was tested, and the growth was 17.2%. In the case of `Nc1ccc(C2c3ccccc3Oc3ccccc32)cc1`, the growth is reported as 82.3%. Work on `N#CC(C#N)=Cc1c(-c2ccccc2)[nH]c2ccccc12` yielded a growth of 12.7%. In the case of `CCCCc1ccc(NS(=O)(=O)c2cc3c4c(c2)CCN4C(=O)CC3)cc1`, the growth is reported as 7.56% (active). For `O=C(CSc1ncccc1C(=O)O)Nc1ccc(Oc2ccccc2)cc1`, the growth was 94.4%. For `N#C/C(=C\c1c(-c2ccccc2)[nH]c2ccccc12)C(=O)c1ccccc1`, the growth was 21.6%. With `O=C1/C=C/[C@@H](O)[C@@H]2C[C@@H](O)C[C@H]2/C=C/CCCCO1` the growth was 13.7%. For `CCCC(c1nnnn1C1CCCCC1)N1CCN(C(=O)c2ccco2)CC1` (stereo not drawn), the growth was 9.87% (active). With `Nc1nc(Nc2cccc(F)c2)nc2ccccc12` the growth was 6.62% (active). Molecule `CC(C)(C)c1ccc(C2CC(=O)C3=C(C2)Nc2ccccc2N(C(=O)c2ccccc2Cl)C3c2ccc(F)cc2)cc1` (stereo not drawn) has a growth of 10.1%. `O=CCCCC(O)C=O` (stereo not drawn) gave a growth of 103%. For `CN(O)c1nc(N(C)O)nc(N2CCOCC2)n1`, the growth was 9.56% (active).
